Test [1] concerns Jurkat. In words: mean cell size (FSC-A) relative to DMSO control (fraction of control); higher = larger cells. As to conditions: 48 h. Summed up: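 Jurkat cells seeded at 600 cells/µl were incubated 1 h, then exposed for 48h to the Enzo Screen-Well FDA Approved Drug Library v2.0 at 25µM in 0.9% (v/v) final DMSO. Drugs that cut counts below 20% of controls were diluted 10-fold and retested, down to 25nM. Cell count and mean cell size (forward scatter area) were read on an Accuri C6 flow cytometer, relative to solvent-only controls. Plates held 6-12 controls; values are means of 3 biological replicates.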

Test [2] concerns Jurkat. Kind of test: cell count relative to DMSO control (fraction of control); higher = more cells (less growth inhibition). The settings on record: 48 h.

Structures can show the parent of a compound that is named as a salt. ± gives the standard deviation.

Experimental findings from the supplement of paper PMC4709259 are described below.

In the test with Jurkat [1], `CN(C)CCC=C1c2ccccc2COc2ccccc21` [Doxepin·HCl] (concentration: 25 µM) showed a mean cell size of 0.978 ± 0.049. In addition, the cell count with Jurkat [2] worked out at 0.988 ± 0.13.
Compound `C[C@@H](CN1CC(=O)NC(=O)C1)N1CC(=O)NC(=O)C1` [Dexrazoxane] (concentration: 25 µM) returned a mean cell size in the test with Jurkat [1] of 0.9682 ± 0.0057. The compound also returned a cell count in the test with Jurkat [2] of 0.411 ± 0.11.
Taken in the same sequence, the figures for `C[C@H]1[C@H](NC(=O)/C(=N\OC(C)(C)C(=O)O)c2csc(N)n2)C(=O)N1S(=O)(=O)O` [Aztreonam] (concentration: 25 µM) were 0.927 ± 0.022 and 0.64 ± 0.086.
For the compound `N[C@@H](C(=O)N[C@@H]1C(=O)N2C(C(=O)O)=C(Cl)CS[C@H]12)c1ccccc1` [Cefaclor] (concentration: 25 µM), the mean cell size with Jurkat [1] was 0.916 ± 0.015. Also, the cell count in the test with Jurkat [2] worked out at 1.03 ± 0.097.
In the test with Jurkat [1], `Clc1ccc2c(c1)CCc1cccnc1C2=C1CCNCC1` [Desloratadine] (concentration: 25 µM) displayed a mean cell size of 1 ± 0.05. In addition, in the test with Jurkat [2], the cell count worked out at 0.702 ± 0.045.
On the same counts, the results for `C[C@@H]1[C@H](O)[C@@H](C)/C=C/C=C/C=C/C=C/C=C/C=C/C=C/[C@H](O[C@@H]2O[C@H](C)[C@@H](O)[C@H](N)[C@@H]2O)C[C@@H]2O[C@](O)(C[C@@H](O)C[C@@H](O)[C@H](O)CC[C@@H](O)C[C@@H](O)CC(=O)O[C@H]1C)C[C@H](O)[C@H]2C(=O)O` [Amphotericin B] (concentration: 25 µM) are 1.016 ± 0.0092 and 0.27 ± 0.024.
As to `C#C[C@]1(O)CC[C@H]2[C@@H]3CCC4=CC(=O)CC[C@@H]4[C@H]3C(=C)C[C@@]21CC` [Etonogestrel] (concentration: 25 µM), in the test with Jurkat [1], the mean cell size was 0.997 ± 0.025. Further, in the test with Jurkat [2], the cell count turned out to be 0.557 ± 0.013.
As for `COc1cc([C@@H]2c3cc4c(cc3[C@@H](O[C@@H]3O[C@@H]5CO[C@@H](C)O[C@H]5[C@H](O)[C@H]3O)[C@H]3COC(=O)[C@H]23)OCO4)cc(OC)c1O` [Etoposide] (concentration: 250 nM), the mean cell size in the test with Jurkat [1] is 1.25 ± 0.076. This compound also showed a cell count in the test with Jurkat [2] of 0.243 ± 0.051.
As for `Cc1nnc(C(=O)NC(C)(C)c2nc(C(=O)NCc3ccc(F)cc3)c(O)c(=O)n2C)o1` [Raltegravir] (concentration: 25 µM), the mean cell size in the test on Jurkat [1] is 0.9483 ± 0.0067. In addition, the cell count in the test on Jurkat [2] was 0.569 ± 0.11.
Turning to `O=C1CN2Cc3c(ccc(Cl)c3Cl)N=C2N1` [Anagrelide] (concentration: 25 µM), the mean cell size with Jurkat [1] came to 1 ± 0.023. The compound further had a cell count with Jurkat [2] of 0.696 ± 0.12.
Take `COc1ccc2cc(CCC(C)=O)ccc2c1` [Nabumetone] (concentration: 25 µM): the mean cell size in the test on Jurkat [1] turned out to be 0.938 ± 0.032. In the test on Jurkat [2], the cell count is 0.888 ± 0.058.
Take `Cc1oncc1C(=O)Nc1ccc(C(F)(F)F)cc1` [Leflunomide] (concentration: 25 µM): the mean cell size with Jurkat [1] is 1.07 ± 0.025. The compound also gave a cell count in the test with Jurkat [2] of 0.606 ± 0.038.
In the case of `Cc1ccc(/C(=C\CN2CCCC2)c2cccc(/C=C/C(=O)O)n2)cc1` [Acrivastine] (concentration: 5 µM), the mean cell size in the test with Jurkat [1] was 1.06 ± 0.052. Further, the cell count with Jurkat [2] turned out to be 0.976 ± 0.12.
On the same counts, the results for `CC(=O)OCC(=O)[C@@]1(O)CC[C@H]2[C@@H]3CCC4=CC(=O)CC[C@]4(C)[C@@]3(F)[C@@H](O)C[C@@]21C` [Fludrocortisone Acetate] (concentration: 25 µM) are 0.932 ± 0.058 and 0.63 ± 0.033.
In turn, `CC(=O)NS(=O)(=O)c1ccc(N)cc1` [Sulfacetamide·Na] (concentration: 25 µM) yielded a mean cell size in the test on Jurkat [1] of 0.951 ± 0.038. This compound also came in with a cell count with Jurkat [2] of 0.78 ± 0.07.
On to `CN(Cc1cnc2nc(N)nc(N)c2n1)c1ccc(C(=O)N[C@@H](CCC(=O)O)C(=O)O)cc1` [Methotrexate] (concentration: 25 nM), for which, in the test on Jurkat [1], the mean cell size came to 1.16 ± 0.035. This compound also came in with a cell count with Jurkat [2] of 0.499 ± 0.093.
As for `C#C[C@]1(O)CC[C@H]2[C@@H]3CCc4cc(OC)ccc4[C@H]3CC[C@@]21C` [Mestranol] (concentration: 25 µM), the mean cell size in the test with Jurkat [1] came out at 1.01 ± 0.022. The same compound returned a cell count with Jurkat [2] of 0.91 ± 0.12.
`Nc1nc(O)c2ncn(CCC(CO)CO)c2n1` [Penciclovir] (concentration: 25 µM) displayed a mean cell size in the test with Jurkat [1] of 0.95 ± 0.021. The compound also showed a cell count with Jurkat [2] of 0.993 ± 0.053.
On the same counts, the results for `COC(c1ccccc1)(c1ccccc1)[C@H](Oc1nc(C)cc(C)n1)C(=O)O` [Ambrisentan] (concentration: 25 µM) are 0.975 ± 0.043 and 0.757 ± 0.088.
In turn, `C[C@@H]1C[C@H]2[C@@H]3CCC4=CC(=O)C=C[C@]4(C)[C@@]3(Cl)[C@@H](O)C[C@]2(C)[C@@]1(OC(=O)c1ccco1)C(=O)CCl` [Mometasone Furoate] (concentration: 25 µM) had a mean cell size in the test on Jurkat [1] of 0.915 ± 0.037. This compound also gave a cell count with Jurkat [2] of 0.47 ± 0.17.
As to `CC(C)(C(=O)c1cccnc1)c1cccnc1` [Metyrapone] (concentration: 25 µM), in the test with Jurkat [1], the mean cell size was 1.04 ± 0.058. The same compound returned a cell count in the test with Jurkat [2] of 0.924 ± 0.079.
As for `CCCCc1oc2ccccc2c1C(=O)c1cc(I)c(OCCN(CC)CC)c(I)c1` [Amiodarone·HCl] (concentration: 2.5 µM), the mean cell size with Jurkat [1] is 1.05 ± 0.018. Moreover, the cell count in the test on Jurkat [2] was 0.616 ± 0.12.
For the compound `CC=CC1=C(C(=O)O)N2C(=O)[C@@H](NC(=O)[C@H](N)c3ccc(O)cc3)[C@H]2SC1` [Cefprozil] (concentration: 25 µM), in the test on Jurkat [1], the mean cell size came out at 0.951 ± 0.035. Moreover, the cell count in the test with Jurkat [2] turned out to be 1.06 ± 0.035.
Consider `O=C(O)c1cccnc1` [Niacin (Known As Vitamin B3, Nicotinic Acid And Vitamin Pp)] (concentration: 25 µM), for which the mean cell size in the test on Jurkat [1] stood at 0.945 ± 0.053. Besides, in the test on Jurkat [2], the cell count was found to be 0.426 ± 0.096.
Compound `CC(CCc1ccc(O)cc1)NCCc1ccc(O)c(O)c1` (stereo not given) [Dobutamine·HCl] (concentration: 25 µM) returned a mean cell size in the test on Jurkat [1] of 0.952 ± 0.042. In the test with Jurkat [2], this compound had a cell count of 0.464 ± 0.13.
